Measured values taken from the supplement of paper PMC10849652.
Targets with a hit are over-represented here; the source holds about 8,800 in all. About 0.5% of all pairs of compound and target were hits.

compound: COC(=O)[C@H](CCSC)NC(=O)C1=C(C=C(C=C1)NC[C@H](CS)N)C2=CC=CC=C2; assay: log2 fold change, soluble protein after heating vs DMSO (PISA); higher = thermal stabilisation; K562 lysate, 10 uM; active = over 0.2 and 3.5 SD of the protein, either way, in both replicates (recomputed)
Summary of the method: (§1)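 K562 pellets were dounce-homogenised in PBS pH 7.4 with 1 mM MgCl2, and the crude extract at 1 mg/mL protein was treated with 10 μM compound for 30 min. Aliquots were heated for 3 min across 48°C-58°C, pooled, and brought to 0.5% NP-40 at 4°C; soluble protein was the supernatant after 21,000xg for 90 min. Soluble protein was quantified by TMTpro 16plex LC-MS/MS with channel sums equalised, and reported as log2 fold change in thermal stability against DMSO controls, with values from duplicates.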

UniProt O75152, sequence (O75152 whole entry, looked up): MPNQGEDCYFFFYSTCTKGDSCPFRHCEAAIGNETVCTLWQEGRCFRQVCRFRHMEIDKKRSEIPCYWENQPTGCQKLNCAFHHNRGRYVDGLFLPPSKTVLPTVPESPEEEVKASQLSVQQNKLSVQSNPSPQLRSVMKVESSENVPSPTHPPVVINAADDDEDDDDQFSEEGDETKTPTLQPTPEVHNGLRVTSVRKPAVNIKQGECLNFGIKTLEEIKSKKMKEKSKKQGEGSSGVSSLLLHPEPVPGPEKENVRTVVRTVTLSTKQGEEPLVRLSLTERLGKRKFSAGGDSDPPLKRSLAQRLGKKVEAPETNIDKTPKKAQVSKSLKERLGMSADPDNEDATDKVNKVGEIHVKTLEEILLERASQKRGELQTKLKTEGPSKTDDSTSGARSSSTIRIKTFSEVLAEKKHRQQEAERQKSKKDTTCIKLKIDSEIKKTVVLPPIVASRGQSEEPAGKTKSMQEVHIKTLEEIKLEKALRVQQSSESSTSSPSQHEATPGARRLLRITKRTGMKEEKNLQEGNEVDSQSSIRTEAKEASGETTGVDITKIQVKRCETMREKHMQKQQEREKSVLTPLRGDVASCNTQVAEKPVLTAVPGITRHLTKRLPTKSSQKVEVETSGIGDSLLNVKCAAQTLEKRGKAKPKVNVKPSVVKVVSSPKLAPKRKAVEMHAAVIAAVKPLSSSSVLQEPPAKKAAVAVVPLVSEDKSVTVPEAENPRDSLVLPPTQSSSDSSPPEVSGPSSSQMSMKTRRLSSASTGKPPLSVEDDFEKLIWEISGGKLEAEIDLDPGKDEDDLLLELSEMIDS
UniProt Q9UK41, sequence (Q9UK41 whole entry, looked up): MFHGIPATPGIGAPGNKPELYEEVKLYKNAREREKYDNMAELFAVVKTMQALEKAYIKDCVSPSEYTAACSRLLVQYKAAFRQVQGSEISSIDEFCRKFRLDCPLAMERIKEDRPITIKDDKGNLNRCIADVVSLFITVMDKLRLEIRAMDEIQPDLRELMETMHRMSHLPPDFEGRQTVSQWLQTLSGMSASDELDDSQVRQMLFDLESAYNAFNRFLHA
UniProt Q9NQW7, sequence (Q9NQW7 whole entry, looked up): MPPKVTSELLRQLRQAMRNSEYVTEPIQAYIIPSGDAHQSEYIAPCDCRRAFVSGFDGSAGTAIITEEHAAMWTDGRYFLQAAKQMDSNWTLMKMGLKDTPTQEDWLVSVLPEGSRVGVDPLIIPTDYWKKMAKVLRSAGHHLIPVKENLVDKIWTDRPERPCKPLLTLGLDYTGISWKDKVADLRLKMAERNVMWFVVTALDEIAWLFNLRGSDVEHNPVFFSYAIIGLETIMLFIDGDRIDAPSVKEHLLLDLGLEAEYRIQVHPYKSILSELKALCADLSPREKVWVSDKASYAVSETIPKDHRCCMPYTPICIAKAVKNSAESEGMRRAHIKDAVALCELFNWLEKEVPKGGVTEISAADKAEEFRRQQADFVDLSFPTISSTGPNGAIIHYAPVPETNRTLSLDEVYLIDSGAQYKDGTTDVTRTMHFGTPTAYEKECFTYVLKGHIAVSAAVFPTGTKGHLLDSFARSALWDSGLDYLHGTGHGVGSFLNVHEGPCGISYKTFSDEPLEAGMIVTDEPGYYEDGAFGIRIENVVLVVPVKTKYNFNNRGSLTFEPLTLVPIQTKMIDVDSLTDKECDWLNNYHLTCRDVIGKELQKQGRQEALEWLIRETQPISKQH
UniProt Q8TBZ3, sequence (Q8TBZ3 whole entry, looked up): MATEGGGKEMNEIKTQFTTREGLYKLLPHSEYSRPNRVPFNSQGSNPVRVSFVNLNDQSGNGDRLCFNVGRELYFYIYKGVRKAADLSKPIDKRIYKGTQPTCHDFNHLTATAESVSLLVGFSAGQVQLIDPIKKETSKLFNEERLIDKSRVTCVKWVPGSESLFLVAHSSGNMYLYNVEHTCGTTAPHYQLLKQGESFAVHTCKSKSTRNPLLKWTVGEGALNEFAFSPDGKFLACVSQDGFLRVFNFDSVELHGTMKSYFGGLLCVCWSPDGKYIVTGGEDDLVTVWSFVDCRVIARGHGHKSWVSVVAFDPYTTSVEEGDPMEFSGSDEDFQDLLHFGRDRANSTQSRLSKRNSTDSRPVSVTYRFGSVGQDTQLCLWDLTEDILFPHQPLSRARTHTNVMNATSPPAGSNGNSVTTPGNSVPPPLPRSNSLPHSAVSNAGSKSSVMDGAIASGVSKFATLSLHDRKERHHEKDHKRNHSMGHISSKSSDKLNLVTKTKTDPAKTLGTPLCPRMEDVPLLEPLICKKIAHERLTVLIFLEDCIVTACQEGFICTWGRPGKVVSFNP
UniProt Q99986, sequence (Q99986 whole entry, looked up): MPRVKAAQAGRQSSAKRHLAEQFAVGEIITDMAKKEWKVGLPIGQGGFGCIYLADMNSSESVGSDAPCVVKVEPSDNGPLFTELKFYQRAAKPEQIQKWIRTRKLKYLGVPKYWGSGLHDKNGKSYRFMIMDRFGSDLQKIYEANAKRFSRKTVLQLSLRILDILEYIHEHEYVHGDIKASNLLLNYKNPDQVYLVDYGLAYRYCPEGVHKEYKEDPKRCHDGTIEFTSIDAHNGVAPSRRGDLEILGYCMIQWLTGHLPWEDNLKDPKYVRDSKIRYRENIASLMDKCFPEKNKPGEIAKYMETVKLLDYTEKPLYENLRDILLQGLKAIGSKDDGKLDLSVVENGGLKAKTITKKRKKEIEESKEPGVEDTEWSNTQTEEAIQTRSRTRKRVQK
UniProt O15014, sequence (O15014 whole entry, looked up): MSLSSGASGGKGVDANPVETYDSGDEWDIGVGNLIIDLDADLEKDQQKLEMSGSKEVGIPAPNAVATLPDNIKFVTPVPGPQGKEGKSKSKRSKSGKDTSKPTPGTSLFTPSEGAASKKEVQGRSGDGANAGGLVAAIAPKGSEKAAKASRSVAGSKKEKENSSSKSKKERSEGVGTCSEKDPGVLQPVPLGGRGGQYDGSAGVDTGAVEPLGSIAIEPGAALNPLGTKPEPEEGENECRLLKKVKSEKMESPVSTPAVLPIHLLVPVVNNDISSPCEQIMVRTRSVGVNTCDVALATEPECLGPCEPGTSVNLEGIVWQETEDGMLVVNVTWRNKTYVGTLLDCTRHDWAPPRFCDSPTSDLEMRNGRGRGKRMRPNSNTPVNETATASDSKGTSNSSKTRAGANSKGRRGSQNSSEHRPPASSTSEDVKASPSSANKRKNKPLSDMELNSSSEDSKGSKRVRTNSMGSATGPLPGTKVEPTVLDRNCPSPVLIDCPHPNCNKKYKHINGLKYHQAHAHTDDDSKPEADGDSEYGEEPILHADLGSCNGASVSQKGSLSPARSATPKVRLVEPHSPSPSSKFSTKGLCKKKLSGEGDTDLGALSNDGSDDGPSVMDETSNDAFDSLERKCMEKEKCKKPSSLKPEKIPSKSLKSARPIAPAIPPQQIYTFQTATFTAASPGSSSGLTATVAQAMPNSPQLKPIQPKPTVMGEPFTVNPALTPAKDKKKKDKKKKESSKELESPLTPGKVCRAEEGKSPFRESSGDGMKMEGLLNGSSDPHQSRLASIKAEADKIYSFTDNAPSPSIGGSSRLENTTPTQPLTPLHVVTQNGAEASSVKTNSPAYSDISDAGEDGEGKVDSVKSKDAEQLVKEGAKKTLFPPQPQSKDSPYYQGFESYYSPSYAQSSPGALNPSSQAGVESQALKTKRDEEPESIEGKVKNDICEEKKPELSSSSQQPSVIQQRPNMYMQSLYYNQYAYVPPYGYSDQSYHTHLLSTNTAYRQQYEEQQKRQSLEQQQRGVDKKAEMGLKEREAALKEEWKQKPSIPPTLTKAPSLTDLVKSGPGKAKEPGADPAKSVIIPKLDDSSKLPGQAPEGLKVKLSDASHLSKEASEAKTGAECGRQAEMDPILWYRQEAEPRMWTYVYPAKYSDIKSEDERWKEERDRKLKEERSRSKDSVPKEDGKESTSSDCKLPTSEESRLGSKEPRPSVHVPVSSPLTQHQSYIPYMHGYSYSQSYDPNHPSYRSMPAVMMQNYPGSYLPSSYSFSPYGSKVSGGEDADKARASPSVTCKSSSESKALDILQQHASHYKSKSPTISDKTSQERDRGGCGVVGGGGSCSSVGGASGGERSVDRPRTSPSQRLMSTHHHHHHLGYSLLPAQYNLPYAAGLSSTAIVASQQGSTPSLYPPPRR
UniProt Q86T24, sequence (Q86T24 whole entry, looked up): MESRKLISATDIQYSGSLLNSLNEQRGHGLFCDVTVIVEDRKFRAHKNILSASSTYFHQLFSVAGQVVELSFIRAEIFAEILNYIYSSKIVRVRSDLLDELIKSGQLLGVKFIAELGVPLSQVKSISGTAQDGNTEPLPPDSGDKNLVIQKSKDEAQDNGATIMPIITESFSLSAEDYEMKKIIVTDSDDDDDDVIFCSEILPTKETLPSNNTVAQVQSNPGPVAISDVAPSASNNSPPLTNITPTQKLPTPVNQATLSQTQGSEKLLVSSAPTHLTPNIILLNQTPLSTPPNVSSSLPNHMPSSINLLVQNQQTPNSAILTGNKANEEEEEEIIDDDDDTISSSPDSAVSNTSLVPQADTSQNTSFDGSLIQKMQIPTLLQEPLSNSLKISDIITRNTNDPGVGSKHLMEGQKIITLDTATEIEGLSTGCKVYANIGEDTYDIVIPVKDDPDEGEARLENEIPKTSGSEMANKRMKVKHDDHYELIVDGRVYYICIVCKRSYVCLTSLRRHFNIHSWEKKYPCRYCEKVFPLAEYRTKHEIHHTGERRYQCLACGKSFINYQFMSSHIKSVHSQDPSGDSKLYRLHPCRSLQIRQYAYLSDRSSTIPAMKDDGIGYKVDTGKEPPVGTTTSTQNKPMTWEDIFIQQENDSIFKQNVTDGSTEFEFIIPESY
UniProt A8MPS7, sequence (A8MPS7 whole entry, looked up): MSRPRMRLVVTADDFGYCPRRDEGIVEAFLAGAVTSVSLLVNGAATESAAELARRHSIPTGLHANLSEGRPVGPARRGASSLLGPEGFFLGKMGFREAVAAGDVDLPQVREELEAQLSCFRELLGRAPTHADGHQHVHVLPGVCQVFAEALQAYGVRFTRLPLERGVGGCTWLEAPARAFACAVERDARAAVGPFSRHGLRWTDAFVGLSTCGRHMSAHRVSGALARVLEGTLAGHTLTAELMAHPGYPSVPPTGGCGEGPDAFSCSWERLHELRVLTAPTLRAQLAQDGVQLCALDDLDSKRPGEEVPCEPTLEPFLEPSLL

log2 fold change, active:
XPNPEP1 isoform 3 (UniProt Q9NQW7) 0.613
WRNIP1 (UniProt Q96S55) 0.222

log2 fold change, inactive:
YES1 (UniProt P07947) -0.024
XAB2 (UniProt Q9HCS7) 0.2
VCPIP1 (UniProt Q96JH7) 0.141
ZC3H13 (UniProt Q5T200) 0.021
ZNF609 (UniProt O15014) 0.013
ZC3H11A (UniProt O75152) 0.078
VPS28 (UniProt Q9UK41) 0.012
ZMYM4 (UniProt Q5VZL5) 0.016
ZNF217 (UniProt O75362) -0.037
YDJC (UniProt A8MPS7) -0.036
USP9X (UniProt Q93008) 0.023
UQCRC2 (UniProt P22695) -0.013
WRB (UniProt O00258) 0.027
ZBTB33 (UniProt Q86T24) -0.004
WDR62 isoform 4 (UniProt O43379) -0.01
XPO6 (UniProt Q96QU8) 0.021
VPS35L (UniProt Q7Z3J2) 0.006
YEATS4 (UniProt O95619) -0.062
YWHAQ (UniProt P27348) -0.045
VRK1 (UniProt Q99986) 0.047
ZC3HC1 (UniProt Q86WB0) 0.078
USP3 (UniProt Q9Y6I4) 0.022
VPS11 (UniProt Q9H270) -0.096
VPS16 (UniProt Q9H269) -0.069
WDR20 isoform 7 (UniProt Q8TBZ3) -0.114
VAV3 isoform 4 (UniProt Q9UKW4) 0.049
UNC13D (UniProt Q70J99) 0.054
VARS (UniProt P26640) 0.16
UTP18 (UniProt Q9Y5J1) 0.006

compound: COc1cc(Nc2ncc3c(n2)-c2ccc(Cl)cc2C(c2c(F)cccc2OC)=NC3)ccc1C(=O)O [alisertib]; assay: as above
Summary of the method: as §1

log2 fold change, inactive:
YES1 (UniProt P07947) 0.049
XAB2 (UniProt Q9HCS7) -0.017
VCPIP1 (UniProt Q96JH7) 0.003
ZNF609 (UniProt O15014) -0.01
ZC3H11A (UniProt O75152) 0.019
VPS28 (UniProt Q9UK41) -0.022
ZMYM4 (UniProt Q5VZL5) -0.004
ZNF217 (UniProt O75362) 0.032
YDJC (UniProt A8MPS7) 0.035
XPNPEP1 isoform 3 (UniProt Q9NQW7) -0.002
USP9X (UniProt Q93008) 0.016
UQCRC2 (UniProt P22695) 0.022
WRB (UniProt O00258) -0.028
ZBTB33 (UniProt Q86T24) -0.059
WDR62 isoform 4 (UniProt O43379) 0.005
XPO6 (UniProt Q96QU8) 0.036
VPS35L (UniProt Q7Z3J2) -0.034
YWHAQ (UniProt P27348) -0.014
VRK1 (UniProt Q99986) -0.004
ZC3HC1 (UniProt Q86WB0) 0.022
USP3 (UniProt Q9Y6I4) -0.008
VPS11 (UniProt Q9H270) 0.002
VPS16 (UniProt Q9H269) 0.031
WDR20 isoform 7 (UniProt Q8TBZ3) 0.175
VAV3 isoform 4 (UniProt Q9UKW4) -0.004
WRNIP1 (UniProt Q96S55) -0.022
UNC13D (UniProt Q70J99) -0.005
VARS (UniProt P26640) -0.02
UTP18 (UniProt Q9Y5J1) -0.032

log2 fold change, active:
ZC3H13 (UniProt Q5T200) -0.362
YEATS4 (UniProt O95619) 0.315
